Screen size: about 360,000 compounds; about 430 (0.12%) were called active.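 The calls were made as follows: active = inhibition above the campaign mean plus 3 SD, with each screening campaign given its own cutoff (cut at about 60% in these data); inactive = the rest.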 Only a selection was taken, and actives are over-represented in it overall.
These compounds were tested against Nuclear receptor coactivator 1 (Homo sapiens) (UniProt Q15788) (assay: SRC1 coactivator transcriptional activity inhibitors, primary screen, cell-based, luminescence (AID 588354;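 also: 0% = DMSO treated cells and 100% = gossypol at 36 µM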)). Settings: HEK293 GAL4-SRC1 luciferase reporter, at 3.6 µM, hits give high values.
Sequence of Nuclear receptor coactivator 1 (Homo sapiens) (Q15788 whole entry, looked up, the tested form may be a part): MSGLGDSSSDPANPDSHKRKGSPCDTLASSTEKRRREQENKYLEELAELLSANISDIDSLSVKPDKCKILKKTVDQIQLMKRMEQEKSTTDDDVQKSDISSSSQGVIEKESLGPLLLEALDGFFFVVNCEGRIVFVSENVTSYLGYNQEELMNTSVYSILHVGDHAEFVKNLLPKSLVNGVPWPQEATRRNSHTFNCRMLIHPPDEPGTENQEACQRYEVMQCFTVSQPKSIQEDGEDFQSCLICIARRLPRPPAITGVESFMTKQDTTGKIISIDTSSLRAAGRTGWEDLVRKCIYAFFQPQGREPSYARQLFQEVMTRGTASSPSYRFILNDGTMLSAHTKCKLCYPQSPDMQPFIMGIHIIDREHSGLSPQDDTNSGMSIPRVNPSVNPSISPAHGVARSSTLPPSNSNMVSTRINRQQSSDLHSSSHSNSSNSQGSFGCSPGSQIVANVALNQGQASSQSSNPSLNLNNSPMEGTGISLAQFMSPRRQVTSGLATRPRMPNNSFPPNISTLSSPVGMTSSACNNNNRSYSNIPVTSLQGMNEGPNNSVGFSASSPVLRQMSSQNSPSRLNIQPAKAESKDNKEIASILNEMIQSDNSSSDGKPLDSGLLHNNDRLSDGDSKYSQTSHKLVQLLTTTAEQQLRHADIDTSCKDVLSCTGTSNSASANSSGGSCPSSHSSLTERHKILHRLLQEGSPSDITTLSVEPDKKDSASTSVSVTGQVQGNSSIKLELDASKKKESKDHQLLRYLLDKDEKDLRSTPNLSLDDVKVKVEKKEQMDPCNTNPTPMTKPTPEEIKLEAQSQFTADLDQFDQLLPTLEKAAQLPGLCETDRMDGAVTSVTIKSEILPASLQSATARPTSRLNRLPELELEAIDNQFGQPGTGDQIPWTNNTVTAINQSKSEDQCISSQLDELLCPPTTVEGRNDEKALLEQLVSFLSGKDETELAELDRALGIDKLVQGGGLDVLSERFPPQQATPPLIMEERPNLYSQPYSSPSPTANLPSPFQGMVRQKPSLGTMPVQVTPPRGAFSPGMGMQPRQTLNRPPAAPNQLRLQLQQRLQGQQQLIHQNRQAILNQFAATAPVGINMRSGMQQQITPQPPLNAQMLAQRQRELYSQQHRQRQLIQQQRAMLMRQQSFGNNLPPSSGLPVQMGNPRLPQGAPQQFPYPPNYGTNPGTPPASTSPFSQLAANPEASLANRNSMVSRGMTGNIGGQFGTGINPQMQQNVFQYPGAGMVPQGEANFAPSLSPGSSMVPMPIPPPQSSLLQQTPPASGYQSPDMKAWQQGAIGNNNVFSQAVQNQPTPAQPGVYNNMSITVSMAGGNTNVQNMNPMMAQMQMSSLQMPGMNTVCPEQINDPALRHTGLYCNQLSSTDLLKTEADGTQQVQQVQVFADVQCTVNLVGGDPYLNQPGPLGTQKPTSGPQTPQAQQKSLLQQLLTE

Row | SMILES | inhibition
1 | Cn1cc(C(=O)OCC(=O)N2CCCC2)c2ccccc21 | -5.08% (inactive)
2 | CCOC(=O)CC(SP1(=S)OCC2(CCCCO2)C(C2CCCCO2)O1)C(=O)OCC (stereo not given) | -3.46% (inactive)
3 | N[C@@H](Cc1c[nH]c2ccccc12)c1nnc(SCc2c(F)cccc2Cl)o1 | -58.9% (inactive)
4 | COC1C(O)C(C)OC(OC2CCC3(C=O)C(CCC4C3CCC3(C)C(C5=CC(=O)OC5)CCC43O)C2)C1O (stereo not given) | 90.4% (active)
5 | Cc1cccc(-n2c(C)nc3cc(C(=O)N4CCC5(CC4)OCCO5)ccc32)c1 | 7.63% (inactive)
6 | CCC(C)(O)C(=O)OC1C(=O)OC2CC3C(C)=CC(=O)C(O)C3(C)C3C4(O)OCC23C1C(C)C4O (stereo not given) | 95.5% (active)
7 | CC1CCC(N(C)C2CCN(C)CC2)CC1 (stereo not given) | 9.39% (inactive)
8 | Cc1ccccc1NC(=O)COC(=O)c1cc(C)n(C2CC2)c1C | -22.1% (inactive)
9 | CNC(=O)N(C)c1nnc(C(C)(C)C)s1 | -3.52% (inactive)
10 | COC(=O)C1=C(c2ccc(Cl)c(C(F)(F)F)c2)C[C@@H]2CC[C@H]1N2C(=O)NC(C)C | 1.75% (inactive)
11 | C[C@]12CC[C@H](O)C[C@H]1CC[C@@H]1C2CC[C@]2(C)[C@@H](C3=CC(=O)OC3)[C@@H](O)C[C@]12O (stereo not given in full) | 53.1% (inactive)
12 | CCC1(C)CC(CCNCc2ccc(N(C)C)cc2)(c2ccc(F)cc2)CCO1 (stereo not given) | -23.1% (inactive)
13 | O=C(COc1ccc2ccccc2c1)N1CCN(Cc2ccncc2)CC1 | -6.36% (inactive)
14 | CCOc1ccc(-c2cc(C)[n+](CCN(CC)CC)c(-c3ccc(OCC)cc3)c2)cc1 | 62% (active)
15 | CC(=O)OC1C2(CC3N4C(=O)C5(CO)SSC4(CC31O)C(=O)N5C)OC(C)C(C)(C)C2=O (stereo not given) | 23.6% (inactive)

Source: PubChem BioAssay AID588354 (The Scripps Research Institute Molecular Screening Center, 2011)
